Measurements from PubChem BioAssay (Tox21).
Results filed as inconclusive are left out. Entries that show only a call come without a potency. Where a structure was tested more than once in an assay, its records may differ in their call. The source made the active and inactive calls. Calls follow the shape of the full dose curve.

Experiment: p53 small molecule agonists, cell-based qHTS assay with human liver microsomes: qHTS cell viability counter screen (AID 1963579); also: nearly all actives have a fitted effect of over 45% in size
Conditions: p53RE-bla HCT-116 viability, ATP luminescence, 16 h, HLM; series mostly up to 66 µM
Description: National Center for Advancing Translational Sciences [NCATS]
Division of Preclinical Innovation [DPI]
U.S. Environmental Protection Agency [EPA]
National Institutes of Environmental Health Sciences [NIEHS]
National Toxicology Program [NTP]
U.S. Food and Drug Administration [FDA]
p53, a tumor suppressor protein, is activated following cellular insult, including DNA damage and other cellular stresses. The activation of p53 regulates cell fate by inducing DNA repair, cell cycle arrest, apoptosis, or cellular senescence. The activation of p53, therefore, is a good indicator of DNA damage and other cellular stresses. […] The activation of the reporter gene under culture conditions can be detected by fluorescence intensity. This cell line was used to screen the Tox21 10K compound library in the condition of presence of human liver microsomes and to identify agonists that activate the p53 signaling pathway after in vitro metabolic activation (Ooka et al., Archive of Toxicology 96:1975-1987, 2022).
Tox21 Assay Protocol Summary:
The p53RE-bla cells were dispensed at 4,000cells/3ul/well in 1536-well black-clear bottom plates. After the assay plates were incubated at 37 C, 5% CO2 incubator for 5 hours, 23 nL of compounds dissolved in DMSO, positive controls or DMSO only was transferred to the assay plate. Following compound addition, 3 uL of human liver microsomes (XenoTech, Kansas City, KS) at final concentration of 0.5 mg/mL and 1uL of B-Nicotinamide adenine dinucleotide 2'-phosphate (NADPH) at final concentration of 0.5 mg/mL were transferred to the assay plate. The plates were incubated at 37 C for 16 hours. 1 uL of LiveBLAzer detection mixture was added to each well and the plates were incubated at room temperature in the dark for 2 h. Fluorescence intensity at 460 and 530 nm emission and 405 nm excitation were measured by an Envision plate reader. For cell viability readout that measures cytotoxicity, 4 ul/well of CellTiter-Glo reagent was added into the assay plates using a Flying Reagent Dispenser. After 30 min incubation at room temperature, the luminescence intensity in the plates was measured using a ViewLux plate reader.
Potency is read from the fitted curve at half-maximal effect.

Row | Compound | Potency | activity change, negative = cytotoxicity
1 | Cc1oc(C)c(C(=O)Nc2ccccc2)c1C | inactive | –
2 | C[C@@H]1CCN(C(=O)[C@H](CCCN=C(N)N)NS(=O)(=O)c2cccc3c2NC[C@H](C)C3)[C@@H](C(=O)O)C1 | inactive | –
3 | CC(=O)O[C@H](CC(=O)[O-])C[N+](C)(C)C | inactive | –
4 | CC(C)CC(=O)O | inactive | –
5 | [Cl][In]([Cl])[Cl] | inactive | –
6 | O=C(O)/C=C/c1ccc(Cn2ccnc2)cc1 | inactive | –
7 | O=C(O)CNc1ccccc1 | inactive | –
8 | OCCOCCN1CCN(C2=Nc3ccccc3Sc3ccccc32)CC1 | inactive | –
9 | CNCCCC12CCC(c3ccccc31)c1ccccc12 | inactive | –
10 | O=C(O)/C=C/c1ccccc1 | inactive | –
11 | ON(Cc1ccccc1)Cc1ccccc1 | inactive | –
12 | CC(COCC(C)OC(=O)c1ccccc1)OC(=O)c1ccccc1 (stereo not given) | inactive | –
13 | Clc1ccccc1-c1nc(-c2ccncc2)no1 | inactive | –
14 | FC(F)(F)c1cccc(Cl)c1 | inactive | –
15 | CC(C)Nc1ccccc1 | inactive | –
16 | CC(C)(O)C(=O)O | inactive | –
17 | COC(=O)/C=C/c1ccccc1 | inactive | –
18 | Cc1ccccc1C(N)=O | inactive | –
19 | CO[C@@H]1[C@@H](O[C@@H]2O[C@H](C)[C@@H](O[C@H]3C[C@@](C)(O)[C@@H](O)[C@H](C)O3)[C@H](N(C)C)[C@H]2O)[C@@H](CC=O)C[C@@H](C)[C@@H](O[C@@H]2CC[C@H](N(C)C)[C@@H](C)O2)/C=C/C=C/C[C@@H](C)OC(=O)C[C@H]1OC(C)=O | inactive | –
20 | N[C@@H](CSSC[C@H](N)C(=O)O)C(=O)O | – | 1.19% [at 0.249 µM] (inactive)

Row | Compound | Potency | activity change, negative = cytotoxicity
21 | CC(C)CCCC(C)CCO (stereo not given) | inactive | –
22 | CCN(CCO)c1cccc(C)c1 | inactive | –
23 | NS(=O)(=O)c1cc2c(cc1Cl)NC(CC1CCCC1)NS2(=O)=O (stereo not given) | inactive | –
24 | COC(OC)OC | inactive | –
25 | O=C(O)c1ccccc1[N+](=O)[O-] | inactive | –
26 | Cc1ccc(C(=O)O)cc1 | inactive | –
27 | Cc1cc(O)cc(C)c1Cl | inactive | –
28 | FC(F)(F)C(Cl)(Cl)Cl | inactive | –
29 | CNC(=O)[C@H]1O[C@@H](n2cnc3c(NCc4cc(Cl)ccc4OCc4cc(C)no4)ncnc32)[C@H](O)[C@@H]1N | inactive | –
30 | CCOC(=O)c1ccccc1C | inactive | –
31 | COC(=O)Nc1nc2ccc(S(=O)c3ccccc3)cc2[nH]1 (stereo not given) | inactive | –
32 | CCC(=O)OCc1ccc(OC)cc1 | inactive | –
33 | O=C1NC2NC(=O)NC2N1 (stereo not given) | inactive | –
34 | O=C(c1ccccc1)c1ccccc1O | inactive | –
35 | F[Si-2](F)(F)(F)(F)F | inactive | –
36 | Nc1ccncc1N | inactive | –
37 | CC(C)N=C(N)/N=C(\N)Nc1ccc(Cl)cc1 | inactive | –
38 | Nc1ccc([N+](=O)[O-])c(C(F)(F)F)c1 | inactive | –
39 | CCC(C)S (stereo not given) | – | 2.56% [at 2.33 µM] (inactive)
40 | CCCCC(CC)COC(=O)CC(C(=O)OCC(CC)CCCC)S(=O)(=O)O (stereo not given) | 44 µM (active) and inactive | –
